# The full ranking holds about 33,000 sequences; the median of “E-score (-0.5 to 0.5)” is about -0.016, and the highest 2% start at about 0.3. The entries come from a sample that favours the highest values as a whole.
# Target: T1, Yer184c (UniProt P39961)
# T1 sequence: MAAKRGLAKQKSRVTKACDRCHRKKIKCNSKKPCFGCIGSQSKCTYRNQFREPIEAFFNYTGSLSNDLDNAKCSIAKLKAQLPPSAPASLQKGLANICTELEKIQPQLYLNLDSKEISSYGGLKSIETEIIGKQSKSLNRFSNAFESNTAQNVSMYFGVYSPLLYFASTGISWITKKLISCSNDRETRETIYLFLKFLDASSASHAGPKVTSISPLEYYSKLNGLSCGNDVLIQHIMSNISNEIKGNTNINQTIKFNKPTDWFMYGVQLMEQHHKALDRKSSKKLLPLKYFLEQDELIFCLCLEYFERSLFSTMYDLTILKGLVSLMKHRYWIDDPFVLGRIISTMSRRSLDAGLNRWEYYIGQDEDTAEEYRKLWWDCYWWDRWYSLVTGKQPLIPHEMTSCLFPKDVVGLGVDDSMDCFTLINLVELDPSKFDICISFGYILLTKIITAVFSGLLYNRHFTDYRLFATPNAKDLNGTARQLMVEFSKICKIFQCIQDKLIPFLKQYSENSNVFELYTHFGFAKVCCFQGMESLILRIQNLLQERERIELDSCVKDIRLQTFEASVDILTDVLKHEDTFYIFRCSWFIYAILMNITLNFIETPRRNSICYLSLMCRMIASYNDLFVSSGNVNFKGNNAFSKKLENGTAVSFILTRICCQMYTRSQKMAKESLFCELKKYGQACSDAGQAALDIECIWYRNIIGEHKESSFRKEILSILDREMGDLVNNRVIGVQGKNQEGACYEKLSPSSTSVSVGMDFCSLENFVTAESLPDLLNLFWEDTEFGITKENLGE
# Assay: PBM E-score (8-mer binding enrichment) (E-score (-0.5 to 0.5)); higher = stronger / more preferred TF binding
# Conditions: protein concentration: 100 nM; construct: GST-full length
# Procedure: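 Universal 'all 10-mer' protein binding microarrays (Agilent AMADID 015681) probed with GST-tagged S. cerevisiae TFs (full-length or DBD) made by in vitro transcription/translation (PURExpress), about 100-200 nM. Bound TF was detected with fluorescent anti-GST. Each ungapped 8-mer (which stands for itself and its reverse complement) is scored by the PBM enrichment score (E-score), a modified Wilcoxon-Mann-Whitney statistic from -0.5 to +0.5, computed with the Universal PBM Analysis Suite. Scale: above 0.35 generally sequence-specific binding.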
row,Sequence,PBM E-score
1,ACGGCATC,0.0862
2,GACCGGCC,0.203
3,ATTTGCCC,0.0315
4,TATAAAAA,0.373
5,GAGCCCGC,-0.212
6,AGGCTTTA,-0.154
7,CCGGTAAA,0.321
8,CAACCGCG,0.306
9,ATTTCCCG,0.328
10,ATCACGGA,0.307
11,AAATATCG,0.194
12,ACGCGGCG,0.113
13,CATCGGCA,0.211
14,ACCCGGAT,0.185
15,ATAGTGAC,-0.0492
16,CATGCCGC,0.181
17,AAGCGCCA,-0.208
18,ATGTGTCG,-0.0246
19,ATACCGAC,0.0349
20,GCGAGAAA,-0.0014
21,AGCCGGAG,0.402
22,CGCCGGTA,0.216

row,Sequence,PBM E-score
1,AGGAGCCG,0.0636
2,AGCCGGCG,0.372
3,TCATAGGA,-0.0683
4,GTGCCAAA,-0.00899
5,AGTGCCGG,0.337
6,CACATTCG,0.097
7,CCACAGTC,-0.3
8,CTCCAGTC,-0.195
9,CGGACCGC,0.104
10,ACAGGCCC,-0.349
11,GGGCCGGA,0.244
12,CAATCCGG,0.316
13,ATTTAGTA,0.328
14,AACCTATT,-0.139
15,AGCGGAGA,-0.0382
16,GCTCTTCA,-0.187
17,CCGGATGA,0.335
18,CCGACTAG,-0.036
19,CGGCGATC,0.312
20,CCGAACAG,0.216
21,CACGTTCG,-0.203
22,CCCGCCGA,0.193

row,Sequence,PBM E-score
1,ATGTCCGA,0.231
2,CTGTGTTC,0.093
3,TCCACGGA,0.304
4,CTTCGGGA,0.171
5,GGCCGATA,0.264
6,TAAGGTGA,-0.0772
7,CCCATGAC,-0.117
8,ACGCCGGA,0.227
9,CATTGTGA,-0.164
10,AATCCGGC,0.3
11,GGCAGGTA,-0.0757
12,AAAGGGAG,-0.313
13,TCGCTCAA,0.047
14,CAGGCCGG,0.108
15,GTCGGCAC,0.1
16,TCCGCCGA,0.316
17,TCGCTGCA,-0.0505
18,ACCCGAAA,0.169
19,ATTTTCGA,0.121
20,CCTTCTAG,-0.237
21,CCGGCATA,0.291
22,AAATATAC,0.0721

row,Sequence,PBM E-score
1,CATCCGTC,-0.0104
2,CGCCGAGA,0.346
3,ATACGCGG,-0.0243
4,AGCGCCAA,-0.231
5,ATAAAAAC,0.305
6,GAAGGGAA,-0.203
7,TACGCTAA,0.0349
8,AGCCGGAT,0.402
9,ACCATTCC,0.0171
10,AAGTAGCC,-0.0314
11,GCATCCCC,-0.168
12,CGGAAATA,0.424
13,AGGACAAA,0.136
14,AGTATATA,0.334
15,AATAATAG,0.00819
16,GCAGGAAA,-0.0351
17,AGTCGTGG,-0.191
18,AACGGGAA,0.25
19,CGGGAAGC,0.138
20,CTTTCCGA,0.3

# From the supplement of paper PMC3334620
